Screening results deposited in PubChem by The Scripps Research Institute Molecular Screening Center.
Rows were chosen to be rich in hits. Some 2.9% of all compounds tested hit in one or more screens of this group.
ADAM17 inh = inhibits human ADAM17 | P78536 | recombinant ADAM17, EDANS/DABCYL FRET peptide cleavage | inhibition, % at 6.95 µM | 370,000 tested, 0.83% active | AID 720648;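 active means inhibition above the mean of compounds lying between control limits plus 3 SD, set per campaign, cut at about 8.5% in these data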;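 further: 0% = DMSO-only wells as the low control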
proKLK7 act = proKLK7 (human) activation, primary screen; purified proKLK7, EDANS-DABCYL substrate fluorescence; 100% is mature enzyme control, 0% vehicle; AID 652039; 370,000 tested, 0.9% active; P49862; activation, % at 7 µM;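 active means activation above the mean of all tested compounds plus 3 SD, computed per campaign excluding outliers beyond control limits, cut at about 13% in these data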
ADAM10 inh = inhibitors of human ADAM10. O14672. recombinant ADAM10, EDANS/DABCYL FRET peptide cleavage, 3 h. inhibition, % at 7 µM. 370,000 tested, 0.62% active. AID 720582;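 active means inhibition above a per-campaign cutoff equal to the mean of compounds falling between control-based bounds plus 3 SD, cut at about 20% in these data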;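 further: 0% = DMSO wells while the 100% control is not disclosed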
PLCb3 inh = PLC-beta3 (human) inhibition, primary screen; AID 720704; Purified PLC-beta3, fluorogenic substrate, fluorescence; inhibition, % at 12.2 µM; 370,000 tested, 0.18% active; Q01970; in the data active means inhibition above about 11%;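 further: 0% = median of compound wells on plate and 100% = full blocker control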
PLC-gamma1 inh = PLC-gamma1 (human) inhibition, primary screen | P19174 | purified PLC-gamma1, fluorogenic substrate, fluorescence | 370,000 tested, 0.84% active | inhibition, % at 12.2 µM; in the data active means inhibition above about 9.5%
proKLK7 act conf = proKLK7 activation, confirmation. shares compounds with proKLK7 act. purified proKLK7, EDANS-DABCYL substrate fluorescence; scaled: vehicle 0, mature enzyme 100. activation, % at 7 µM. 3,200 tested, 68% active. AID 686949;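 active means activation, as change over the incubation, above the mean of all tested compounds plus 3 SD, cut at about 13% in these data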
EDANS-DABCYL int = counter-screen for kallikrein-7 activators: EDANS-DABCYL optical interference; shares compounds with proKLK7 act; 3,200 tested, 80% active; AID 686952; activation, % at 7 µM; EDANS-DABCYL substrate fluorescence interference, no enzyme, 4 h; solvent 0%, active enzyme control 100%;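 active means activation above the all-compound mean plus 3 SD, ignoring values outside control-based bounds, cut at about 4.8% in these data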;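 further: value is the 4 h activation minus the activation read at time zero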
* hit, by the source's call; i = inactive; x = not tested or not shown.

SMILES	ADAM17 inh	proKLK7 act	ADAM10 inh	PLCb3 inh	PLC-gamma1 inh	proKLK7 act conf	EDANS-DABCYL int
c1ccc(-c2ccc(-c3ccccn3)s2)nc1	i	15*	i	-221	-185	-19	-7
O=C1c2ccccc2/C(=C\c2ccc(O[C@@H]3CCCCO3)cc2)N1c1ccccc1	-46	100*	-176	i	i	4	15*
C=C(C)Cn1c2ccc(NC(=O)CCOCC)cc2c(=O)n1C	i	24*	i	-458	-326	19*	22*
Cc1ccc(Nc2c(-c3ccco3)nc3ccccn23)cc1	-411	-26	i	i	i	x	x
CCN1CCCC1Cn1cnc2c([nH]c3ccc(C)cc32)c1=O (stereo not given)	-115	16*	-393	-75	-57	5	5.0*
CCOC(=O)C1=Nc2cccc3c(O)ccc1c23	-44	53*	-167	i	-469	79*	85*
O=C(c1ccco1)N1CCN(C(=O)c2cc3c(s2)-c2ccccc2OC3)CC1	i	23*	i	i	i	4	-67
CCOCCCn1c(=N)c(C(N)=S)cc2c(=O)n3cccc(C)c3nc21	-246	29*	i	-306	-264	2	3
COc1ccc(CCN2C(=O)CC(NNc3ccc([N+](=O)[O-])cc3)C2=O)cc1OC (stereo not given)	-1	0	3	-4	-3	x	x
C=CCC[C@@H](CCCCC)OC(=O)/C=C/[C@H](O)[C@@H](O)C[C@@H](O)CC=C	3	0	1	4	-1	x	x
Cc1csc2nc3cc(C(N)=O)ccc3c(=O)n12	-244	22*	i	i	i	63*	77*
COc1ccc(-c2cnnn2-c2ccc(NC(=O)/C=C/c3ccc(OC)c(OC)c3)cc2)cc1	-5	-13	-10	-34	-26	x	x
O=C(c1ccccc1)c1ccc2nc(-c3ccc(NC(=O)c4ccccc4F)cc3)[nH]c2c1	-6	-3	-10	-57	-50	x	x
CCCN1C(=O)c2ccccc2NC1c1ccc(OC)cc1O (stereo not given)	-318	19*	i	-321	-260	15*	16*
CCn1c(=O)c2cc(C(=O)NCCC(C)C)sc2c2ccccc21	-32	-2	-82	-14	-5	x	x
Cc1cc(C)c2nc(NNC(=O)c3ccc(S(=O)(=O)N4CCc5ccccc5C4)cc3)sc2c1	7	-1	14	-95	-73	x	x
COc1ccc(C2Nc3ccccc3C(=O)N2NS(=O)(=O)c2ccc(C)cc2)cc1OC (stereo not given)	-210	31*	i	-477	-293	8	7.1*
CCOc1ccc(C2C(C(=O)OC)=CN(CCOC)C=C2C(=O)OC)cc1	i	26*	i	i	i	-4	-2
CCN(c1ccccc1)c1cc(C)nc2nc(C)nn12	2	0	5	1	-4	x	x
COc1ccc2c(C)cc(SCC(=O)c3ccc4c(c3)OCO4)nc2c1	2	-5	2	-4	-4	x	x
COc1cc2oc3cc(C)oc(=O)c3c2cc1OC	-378	35*	i	i	i	60*	73*
CSc1nc2nc(Cl)c(Cl)nc2[nH]1	i	26*	i	i	-429	45*	46*
CCS(=O)(=O)N1CCN(c2ccc([N+](=O)[O-])c(NCc3ccccc3)c2)CC1	1	-1	4	3	-1	x	x
CCOc1ccc2c(c1)c1nnc(SCC3CCCO3)nc1n2C (stereo not given)	-2	1	1	3	0	x	x
Cc1ccc(S(=O)(=O)c2c(N)n(NC(=O)c3ccco3)c3nc4ccccc4nc23)cc1	-367	46*	i	-443	-331	4	6.0*
SMILES	ADAM17 inh	proKLK7 act	ADAM10 inh	PLCb3 inh	PLC-gamma1 inh	proKLK7 act conf	EDANS-DABCYL int
Cc1ccc(C(=O)NC(NC(=O)c2ccc(C)cc2)C(Cl)Cl)cc1	-1	0	6	0	6	x	x
COCCn1c(-c2ccccc2)nc(=S)c2c1CC(C)(C)OC2	5	0	8	-3	-1	x	x
O=c1[nH]cnc2scc(-c3ccsc3)c12	-2	0	-2	-2	-2	x	x
O=C(Nc1cccc(O)c1)c1cc2nc(-c3ccccc3)cc(-c3ccccc3)n2n1	-21	96*	-115	-79	-66	-63	-116
C[C@@H]1CN([C@@H](C)CO)C(=O)CCCn2cc(nn2)CO[C@H]1CN(C)C(=O)Nc1ccnc(N2CCOCC2)c1	-3	0	-9	0	-2	x	x
CCC(CC)NC(=O)Nc1ccccc1C(F)(F)F	-4	0	-2	-8	-1	x	x
Nc1ccc2nc3c(c(Cl)c2c1)CCCC3	-65	14*	-194	i	i	1	1
O=C1C2C(c3ccccc3)C=CC(c3ccccc3)C2C(=O)N1c1ccncc1 (stereo not given)	-2	1	3	-4	-4	x	x
CC(=O)N1CCCN(S(=O)(=O)c2ccc3c(c2)c(=O)n(C)c(=O)n3C)CC1	2	0	5	-6	2	x	x
C[C@@H]1CN([C@@H](C)CN(C)C)C(=O)c2cc(NC(=O)Nc3ccccc3)ccc2O[C@@H](C)CCCCO[C@H]1CN(C)S(=O)(=O)c1ccc(F)cc1	8	x	19	8	2	x	x
CSc1nc2[nH]c3c(c2c2nnnn12)CCCC3	-99	14*	-317	i	i	7	9.8*
CC(C)CN(CC(C)C)C(=O)CSc1nc2cccnc2n1C	4	0	-5	-3	-1	x	x
O=C(Oc1c(Br)cc(Br)c2cccnc12)N1CCCCC1	0	0	-3	-1	1	x	x
CSc1ccccc1NC(=O)CN(C)C(=O)CNc1ccc(C(F)(F)F)cc1[N+](=O)[O-]	0	0	-18	-8	2	x	x
COc1ccc(-c2nn(-c3ccccc3)cc2/C=N/NS(=O)(=O)c2ccccc2)cc1	4	0	11	-9	-6	x	x
Cc1ccc(NC(=O)N(Cc2cc3cc(C)cc(C)c3[nH]c2=O)CC2COCCO2)cc1 (stereo not given)	-3	1	4	2	4	x	x
O=C(c1cccs1)N1C(=O)c2cccc3cccc1c23	-23	32*	-39	-225	-152	-1	-12
O=C(Nc1ccccc1Cl)NC1(C(=O)NCc2ccncc2)CCCCC1	-1	0	-7	-7	-1	x	x
O=C(NC1CCCC1)c1cc2c(=O)n3ccccc3nc2s1	i	61*	i	i	i	75*	66*
COc1ccccc1N1C(=O)c2ccccc2NC1c1ccc(O)cc1 (stereo not given)	-153	23*	-401	-272	-208	20*	26*
CC[C@]12c3[nH]c4cc(-c5ccco5)ccc4c3CCN1C(=O)[C@@H](CC(=O)NCCc1ccccn1)C[C@@H]2C(=O)N1CCN(C(=O)C2CC2)CC1	-180	137*	i	i	i	104*	124*
O=c1c(-c2ccc(Cl)cc2)coc2c(CN3CCCCC3)c(O)ccc12	-178	14*	i	i	i	22*	27*
CC(C)CCNC(=O)C1CCN(c2nc3ccccc3o2)CC1	-6	0	-8	1	-2	x	x
CCOC(=O)CCNC(=O)c1ccc2nc(C3CCCCC3)oc2c1	1	0	0	-10	-2	x	x
CCCCc1cc(=O)oc2c(CN(CC)CC)c(O)c(Cl)cc12	i	63*	i	i	i	70*	71*
